Reference: the supplement of paper PMC9446081
± gives the standard deviation of the averaged measurements.

Legend:
Assay in all cases: relative enzymatic activity vs untreated control (fraction); higher = less inhibition
Conditions in all cases: 100 µM; incubation time: 2 h at 37 C
DNA gyrase = system: DNA gyrase
Procedure: (§1)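 In vitro enzymatic inhibition assays (ProFoldin kits) for 12 purified essential E. coli enzymes or complexes, each treated with 218 active antibacterial compounds at 100 µM for 2 h at 37°C. Read-outs were fluorescence or absorbance (phosphate detection, dye binding), converted to activity via standard curves and expressed relative to untreated DMSO controls.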

DNA helicase = DNA helicase (UniProt P0ACB1)
Procedure: as §1

DNA ligase = DNA ligase (UniProt B1XA82)
Procedure: as §1

DNA polymerase = DNA polymerase (UniProt P10443)
Procedure: as §1

DNA primase = DNA primase (UniProt P0ABS7)
Procedure: as §1

GlmU = GlmU (UniProt A7ZTU1)
Procedure: as §1

Guanlyate kinase = Guanlyate kinase (UniProt Q0TBG1)
Procedure: as §1

MurA = MurA (UniProt Q3YX52)
Procedure: as §1

MurD = target: T1, MurD (UniProt P14900)
T1 sequence (whole entry): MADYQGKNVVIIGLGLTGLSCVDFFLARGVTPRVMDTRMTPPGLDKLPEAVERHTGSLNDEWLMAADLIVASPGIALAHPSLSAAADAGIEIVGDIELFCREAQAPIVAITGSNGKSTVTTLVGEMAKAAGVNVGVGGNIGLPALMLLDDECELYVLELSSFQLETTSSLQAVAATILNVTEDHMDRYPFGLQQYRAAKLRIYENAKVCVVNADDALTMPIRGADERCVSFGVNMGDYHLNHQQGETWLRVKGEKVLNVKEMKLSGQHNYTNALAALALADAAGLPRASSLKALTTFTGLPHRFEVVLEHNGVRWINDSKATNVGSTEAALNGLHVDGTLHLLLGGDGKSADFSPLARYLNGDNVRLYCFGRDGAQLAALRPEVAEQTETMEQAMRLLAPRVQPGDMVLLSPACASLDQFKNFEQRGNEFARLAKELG
Procedure: as §1

MurF = target: T2, MurF (UniProt P11880)
T2 sequence (whole entry): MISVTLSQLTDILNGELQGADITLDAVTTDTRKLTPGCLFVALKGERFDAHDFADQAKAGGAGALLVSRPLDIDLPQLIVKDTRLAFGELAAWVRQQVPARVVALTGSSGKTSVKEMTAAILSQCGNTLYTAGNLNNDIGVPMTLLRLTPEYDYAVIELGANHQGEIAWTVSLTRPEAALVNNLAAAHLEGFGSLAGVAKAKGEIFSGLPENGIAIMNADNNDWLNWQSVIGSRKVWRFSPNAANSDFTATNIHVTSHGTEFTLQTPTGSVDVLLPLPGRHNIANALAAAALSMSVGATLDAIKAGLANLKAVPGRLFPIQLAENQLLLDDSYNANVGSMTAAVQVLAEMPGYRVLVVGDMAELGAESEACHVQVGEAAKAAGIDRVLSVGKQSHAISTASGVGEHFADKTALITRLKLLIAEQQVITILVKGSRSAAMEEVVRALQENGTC
Procedure: as §1

RNA polymerase = system: RNA polymerase
Procedure: as §1

Chain of MurA (Q3YX52 whole entry): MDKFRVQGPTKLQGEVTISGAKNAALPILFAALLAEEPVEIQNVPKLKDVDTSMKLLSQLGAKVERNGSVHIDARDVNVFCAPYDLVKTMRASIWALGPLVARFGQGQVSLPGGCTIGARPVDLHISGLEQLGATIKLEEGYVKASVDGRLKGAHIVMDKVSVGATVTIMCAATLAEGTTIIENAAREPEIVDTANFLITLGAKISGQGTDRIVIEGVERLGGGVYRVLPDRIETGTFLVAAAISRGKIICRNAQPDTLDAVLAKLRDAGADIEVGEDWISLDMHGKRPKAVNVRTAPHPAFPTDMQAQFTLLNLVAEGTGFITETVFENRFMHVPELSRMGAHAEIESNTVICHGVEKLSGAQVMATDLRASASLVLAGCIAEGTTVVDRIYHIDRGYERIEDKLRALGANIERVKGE
Chain of GlmU (A7ZTU1 whole entry, looked up): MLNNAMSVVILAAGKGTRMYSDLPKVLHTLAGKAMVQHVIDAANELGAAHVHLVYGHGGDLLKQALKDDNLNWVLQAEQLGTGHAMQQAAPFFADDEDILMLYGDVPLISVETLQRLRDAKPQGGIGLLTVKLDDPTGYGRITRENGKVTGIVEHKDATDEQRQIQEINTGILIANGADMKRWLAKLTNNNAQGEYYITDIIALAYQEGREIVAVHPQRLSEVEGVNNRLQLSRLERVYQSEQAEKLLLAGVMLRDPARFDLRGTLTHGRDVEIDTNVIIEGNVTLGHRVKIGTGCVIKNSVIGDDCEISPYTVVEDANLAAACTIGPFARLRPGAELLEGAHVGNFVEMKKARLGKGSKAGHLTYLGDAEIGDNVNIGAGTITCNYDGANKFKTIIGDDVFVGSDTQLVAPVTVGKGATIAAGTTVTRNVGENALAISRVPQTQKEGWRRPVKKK
Chain of DNA polymerase (P10443 whole entry): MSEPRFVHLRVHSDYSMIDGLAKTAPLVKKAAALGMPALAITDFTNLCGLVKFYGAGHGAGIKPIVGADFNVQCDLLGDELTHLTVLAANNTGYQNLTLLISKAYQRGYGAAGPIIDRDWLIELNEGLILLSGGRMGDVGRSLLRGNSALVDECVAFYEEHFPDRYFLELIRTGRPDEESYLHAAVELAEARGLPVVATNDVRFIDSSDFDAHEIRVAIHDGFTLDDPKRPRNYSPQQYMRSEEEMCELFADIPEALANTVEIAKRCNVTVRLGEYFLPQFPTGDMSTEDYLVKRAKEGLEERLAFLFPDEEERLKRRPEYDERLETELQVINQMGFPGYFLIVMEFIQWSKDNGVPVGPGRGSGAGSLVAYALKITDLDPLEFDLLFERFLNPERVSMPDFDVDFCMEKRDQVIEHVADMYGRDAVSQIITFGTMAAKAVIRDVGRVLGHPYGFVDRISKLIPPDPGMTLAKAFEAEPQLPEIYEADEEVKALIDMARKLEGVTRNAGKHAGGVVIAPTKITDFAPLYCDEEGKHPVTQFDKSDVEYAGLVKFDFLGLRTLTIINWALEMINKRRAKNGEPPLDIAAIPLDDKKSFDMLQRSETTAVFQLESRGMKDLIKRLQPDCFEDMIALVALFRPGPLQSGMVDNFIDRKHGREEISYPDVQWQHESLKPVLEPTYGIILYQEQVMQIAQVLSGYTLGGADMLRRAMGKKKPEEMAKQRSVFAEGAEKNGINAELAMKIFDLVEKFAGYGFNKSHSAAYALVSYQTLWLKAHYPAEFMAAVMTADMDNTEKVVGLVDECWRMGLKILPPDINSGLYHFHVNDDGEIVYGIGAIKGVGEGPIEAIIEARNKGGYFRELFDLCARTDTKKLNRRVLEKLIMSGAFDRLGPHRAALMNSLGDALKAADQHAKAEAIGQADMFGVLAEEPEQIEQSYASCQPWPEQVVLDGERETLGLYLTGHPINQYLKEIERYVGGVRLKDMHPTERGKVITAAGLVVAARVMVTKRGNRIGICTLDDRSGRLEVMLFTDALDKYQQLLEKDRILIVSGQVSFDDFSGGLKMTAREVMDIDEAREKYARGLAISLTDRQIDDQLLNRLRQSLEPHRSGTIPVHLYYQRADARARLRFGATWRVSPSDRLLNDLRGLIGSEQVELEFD
Chain of DNA ligase (B1XA82 whole entry): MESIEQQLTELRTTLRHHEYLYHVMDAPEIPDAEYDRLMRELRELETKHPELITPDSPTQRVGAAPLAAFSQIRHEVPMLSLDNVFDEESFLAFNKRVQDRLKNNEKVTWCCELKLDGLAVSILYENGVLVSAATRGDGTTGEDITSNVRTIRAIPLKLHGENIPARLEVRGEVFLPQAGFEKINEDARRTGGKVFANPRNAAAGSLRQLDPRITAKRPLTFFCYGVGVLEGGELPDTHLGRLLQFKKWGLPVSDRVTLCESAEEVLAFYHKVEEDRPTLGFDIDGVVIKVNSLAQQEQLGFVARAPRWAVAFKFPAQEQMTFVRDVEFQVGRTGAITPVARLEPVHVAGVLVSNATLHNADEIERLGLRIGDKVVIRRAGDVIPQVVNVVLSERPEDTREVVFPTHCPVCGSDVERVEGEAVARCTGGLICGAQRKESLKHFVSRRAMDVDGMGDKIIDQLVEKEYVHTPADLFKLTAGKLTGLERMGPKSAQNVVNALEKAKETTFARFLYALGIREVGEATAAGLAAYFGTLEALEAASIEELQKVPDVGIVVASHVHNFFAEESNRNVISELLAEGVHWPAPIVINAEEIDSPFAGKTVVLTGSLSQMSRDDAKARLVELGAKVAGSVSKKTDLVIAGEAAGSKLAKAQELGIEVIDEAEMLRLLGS
Chain of DNA helicase (P0ACB1 whole entry): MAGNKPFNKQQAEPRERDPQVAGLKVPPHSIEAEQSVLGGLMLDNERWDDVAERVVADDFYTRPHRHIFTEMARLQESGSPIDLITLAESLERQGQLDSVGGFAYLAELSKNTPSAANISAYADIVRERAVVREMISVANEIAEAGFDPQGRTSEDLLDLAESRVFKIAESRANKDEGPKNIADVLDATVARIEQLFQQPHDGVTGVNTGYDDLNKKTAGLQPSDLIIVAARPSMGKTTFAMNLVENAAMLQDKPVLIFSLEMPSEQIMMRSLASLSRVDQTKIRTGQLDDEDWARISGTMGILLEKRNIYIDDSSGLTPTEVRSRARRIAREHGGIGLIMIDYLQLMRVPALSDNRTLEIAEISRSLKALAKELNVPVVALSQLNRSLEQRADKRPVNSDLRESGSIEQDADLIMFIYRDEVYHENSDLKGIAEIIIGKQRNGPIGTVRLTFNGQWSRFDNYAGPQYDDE
Chain of Guanlyate kinase (Q0TBG1 whole entry): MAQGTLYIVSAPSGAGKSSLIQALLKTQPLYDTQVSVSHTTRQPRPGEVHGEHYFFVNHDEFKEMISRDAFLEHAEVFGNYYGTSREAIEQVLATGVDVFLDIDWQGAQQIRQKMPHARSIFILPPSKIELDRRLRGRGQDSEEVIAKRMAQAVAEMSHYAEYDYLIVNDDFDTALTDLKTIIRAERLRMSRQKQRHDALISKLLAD
Chain of DNA primase (P0ABS7 whole entry): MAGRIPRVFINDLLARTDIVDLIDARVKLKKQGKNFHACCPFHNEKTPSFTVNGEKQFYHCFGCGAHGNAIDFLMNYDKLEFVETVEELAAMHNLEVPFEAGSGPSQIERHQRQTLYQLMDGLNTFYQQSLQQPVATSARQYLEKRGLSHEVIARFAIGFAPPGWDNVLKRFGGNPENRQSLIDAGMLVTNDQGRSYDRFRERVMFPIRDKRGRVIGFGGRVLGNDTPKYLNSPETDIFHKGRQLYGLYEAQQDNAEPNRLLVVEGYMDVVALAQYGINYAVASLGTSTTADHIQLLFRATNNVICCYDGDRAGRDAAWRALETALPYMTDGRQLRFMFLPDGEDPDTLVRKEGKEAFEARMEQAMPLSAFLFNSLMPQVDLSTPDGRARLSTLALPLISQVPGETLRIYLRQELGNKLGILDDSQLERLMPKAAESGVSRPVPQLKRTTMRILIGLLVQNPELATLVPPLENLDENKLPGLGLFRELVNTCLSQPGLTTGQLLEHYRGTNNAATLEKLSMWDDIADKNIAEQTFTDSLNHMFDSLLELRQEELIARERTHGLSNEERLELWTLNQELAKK

| Structure (SMILES) | relative enzymatic activity (DNA gyrase) | relative enzymatic activity (DNA helicase) | relative enzymatic activity (DNA ligase) | relative enzymatic activity (DNA polymerase) | relative enzymatic activity (DNA primase) | relative enzymatic activity (GlmU) | relative enzymatic activity (Guanlyate kinase) | relative enzymatic activity (MurA) | relative enzymatic activity (MurD) | relative enzymatic activity (MurF) | relative enzymatic activity (RNA polymerase) |
| --- | --- | --- | --- | --- | --- | --- | --- | --- | --- | --- | --- |
| CC[C@H](C)C[C@H](C)CCCCCCCCC(=O)N[C@H]1C[C@@H](O)[C@@H](NCCN)NC(=O)[C@@H]2[C@@H](O)CCN2C(=O)[C@H]([C@H](O)CCN)NC(=O)[C@H]([C@H](O)[C@@H](O)c2ccc(O)cc2)NC(=O)[C@@H]2C[C@@H](O)CN2C(=O)[C@H]([C@@H](C)O)NC1=O | 0.131 ± 0.067 | 0.0208 ± 0.022 | 0.699 ± 0.13 | 0.2437 ± 0.00079 | 0.766 ± 0.017 | 1.03 ± 0.013 | 1.09 ± 0.022 | 0.522 ± 0.47 | 0.706 ± 0.5 | 1.39 ± 0.62 | 0.408 ± 0.013 |
| O=C(Cn1cnnn1)NC1C(=O)N2C(C(=O)O)=C(CSc3nncs3)CSC12 (configuration not stated) | 0.793 ± 0.43 | 0.757 ± 0.21 | 0.955 ± 0.18 | 0.505 ± 0.68 | 0.828 ± 0.017 | 1.045 ± 0.0046 | 0.932 ± 0.17 | 0.307 ± 0.16 | 0.598 ± 0.37 | 1.01 ± 0.22 | 0.799 ± 0.011 |
| Oc1c(Cl)cc(Cl)c(Cl)c1Cc1c(O)c(Cl)cc(Cl)c1Cl | 0.191 ± 0.12 | 0.06883 ± 0.00038 | 0.514 ± 0.1 | 0.222 ± 0.019 | 0.436 ± 0.0013 | 1.07 ± 0.11 | 0.162 ± 0.0089 | 0.899 ± 0.6 | 1.25 ± 0.89 | 0.446 ± 0.1 | 0.293 ± 0.0084 |
| CC(=O)OCC1=C(C(=O)[O-])N2C(=O)C(NC(=O)Cc3cccs3)C2SC1.[Na+] (configuration not stated) | 0.626 ± 0.6 | 0.395 ± 0.012 | 1.26 ± 0.12 | 1.09 ± 0.26 | 0.713 ± 0.036 | 1 ± 0.084 | 0.974 ± 0.057 | 0.0754 ± 0.023 | 0.597 ± 0.38 | 0.958 ± 0.23 | 0.622 ± 0.13 |
| Cc1scc2c1N(C(=O)CN1CCN(C)CC1)c1ccccc1NC2=O.Cl | 0.878 ± 0.31 | 0.526 ± 0.058 | 1.12 ± 0.35 | 1.17 ± 0.21 | 0.65 ± 0.14 | 1.1 ± 0.12 | 0.9435 ± 0.0079 | 0.703 ± 0.12 | 0.608 ± 0.41 | 0.931 ± 0.16 | 0.841 ± 0.091 |
| CCCC[P+](CCCC)(CCCC)Cc1ccc(NC(=O)[C@@H](Cc2ccc3ccccc3c2)N=C(NC2CCCCC2)NC2CCCCC2)cc1 | 0.0368 ± 0.052 | 0.0252 ± 0.0031 | 0.897 ± 0.14 | 0.636 ± 0.1 | 0.576 ± 0.037 | 0.139 ± 0.0022 | 0.245 ± 0.019 | 0.0381 ± 0.0081 | 0.092 ± 0.023 | 0.108 ± 0.018 | 0.2596 ± 0.002 |
| NCCCC[C@H](NC(=O)[C@@H](NC(=O)[C@H](Cc1c[nH]c2ccccc12)NC(=O)[C@H](CCCCN)NC(=O)[C@H](CCCCN)NC(=O)[C@H](Cc1c[nH]c2ccccc12)NC(=O)[C@H](Cc1c[nH]c2ccccc12)NC(=O)[C@H](CCCCN)NC(=O)[C@@H](N)CCCCN)C(c1ccccc1)c1ccccc1)C(N)=O | 0.0308 ± 0.044 | 0.0869 ± 0.0012 | 1.12 ± 0.43 | 0.0842 ± 0.0071 | 0.299 ± 0.053 | 0.879 ± 0.061 | 0.355 ± 0.02 | 0.477 ± 0.43 | 0.568 ± 0.41 | 0.833 ± 0.18 | 0.0964 ± 0.032 |
| CN(C)c1ccc(O)c2c1C[C@@H]1C[C@@H]3[C@@H](N(C)C)C(=O)C(C(N)=O)=C(O)[C@]3(O)C(=O)[C@H]1C2=O | 0.00646 ± 0.0091 | 0.123 ± 0.0035 | 0.699 ± 0.021 | 0.021 ± 0.0081 | 0.424 ± 0.027 | 0.655 ± 0.21 | 0.152 ± 0.014 | 0.0751 ± 0.025 | 0.665 ± 0.43 | 1.21 ± 0.043 | 0.00236 ± 0.0021 |
| Cl.O=C1CC2(CCCC2)CC(=O)N1CCCCN1CCN(c2ncccn2)CC1 | 0.812 ± 0.33 | 0.485 ± 0.034 | 0.999 ± 0.1 | 1.05 ± 0.045 | 0.81 ± 0.029 | 1.03 ± 0.042 | 1 ± 0.013 | 0.865 ± 0.1 | 0.609 ± 0.44 | 0.97 ± 0.21 | 0.83 ± 0.039 |
| CCN1CCN(C(=O)NC(C(=O)NC2C(=O)N3C2SC(C)(C)C3C(=O)[O-])c2ccccc2)C(=O)C1=O.[Na+] (configuration not stated) | 0.801 ± 0.4 | 0.634 ± 0.2 | 1.1 ± 0.11 | 1.32 ± 0.43 | 0.757 ± 0.24 | 0.886 ± 0.12 | 0.965 ± 0.12 | 0.612 ± 0.16 | 0.587 ± 0.41 | 0.938 ± 0.29 | 0.916 ± 0.077 |
| Cc1cn(C2CC(N=[N+]=[N-])C(CO)O2)c(=O)[nH]c1=O (configuration not stated) | 0.801 ± 0.34 | 0.472 ± 0.1 | 1.38 ± 0.076 | 1.3 ± 0.36 | 0.692 ± 0.18 | 1.002 ± 0.0012 | 0.865 ± 0.097 | 0.77 ± 0.043 | 0.573 ± 0.35 | 0.97 ± 0.2 | 0.887 ± 0.0091 |
| Cc1cc(O)c(C(=O)NC(C(=O)NC2C(=O)N3C(C(=O)O)=C(CSc4nnnn4C)CSC23)c2ccc(O)cc2)cn1 (configuration not stated) | 0.926 ± 0.39 | 0.805 ± 0.39 | 1.22 ± 0.41 | 1.34 ± 0.42 | 0.891 ± 0.028 | 0.962 ± 0.018 | 0.925 ± 0.044 | 0.346 ± 0.0056 | 0.601 ± 0.41 | 0.945 ± 0.24 | 0.862 ± 0.071 |
| NC(=O)NN=Cc1ccc([N+](=O)[O-])o1 | 0.958 ± 0.23 | 0.58 ± 0.06 | 1.11 ± 0.018 | 1.32 ± 0.48 | 0.739 ± 0.24 | 0.955 ± 0.085 | 0.897 ± 0.13 | 0.491 ± 0.15 | 0.559 ± 0.37 | 0.933 ± 0.28 | 0.8 ± 0.09 |
| CN(C)c1ccc(O)c2c1C[C@H]1C[C@H]3[C@H](N(C)C)C(=O)[C@@H](C(N)=O)C(=O)[C@@]3(O)C(=O)[C@H]1C2=O | 0.636 ± 0.27 | 0.47 ± 0.11 | 0.8372 ± 0.0039 | 0.973 ± 0.03 | 0.776 ± 0.056 | 1.03 ± 0.019 | 0.692 ± 0.016 | 0.306 ± 0.14 | 0.607 ± 0.43 | 0.981 ± 0.18 | 0.686 ± 0.011 |
| CC[C@H]1OC(=O)[C@H](C)[C@@H](O[C@H]2C[C@@](C)(OC)[C@@H](O)[C@H](C)O2)[C@H](C)[C@@H](O[C@@H]2O[C@H](C)C[C@H](N(C)C)[C@H]2O)[C@](C)(O)C[C@@H](C)CN(C)[C@H](C)[C@@H](O)[C@]1(C)O | 0.608 ± 0.34 | 0.527 ± 0.072 | 0.871 ± 0.086 | 1.04 ± 0.12 | 0.836 ± 0.027 | 0.99 ± 0.031 | 0.865 ± 0.079 | 0.746 ± 0.079 | 0.58 ± 0.37 | 0.95 ± 0.23 | 0.897 ± 0.19 |
| CN(C)c1ccc(O)c2c1CC1CC3C(N(C)C)C(O)=C(C(N)=O)C(=O)C3(O)C(O)=C1C2=O.Cl (configuration not stated) | 0.541 ± 0.071 | 0.129 ± 0.0081 | 0.831 ± 0.21 | 0.908 ± 0.4 | 0.4515 ± 0.0044 | 0.955 ± 0.066 | 0.577 ± 0.027 | 0.0902 ± 0.0036 | 0.602 ± 0.4 | 0.939 ± 0.18 | 0.184 ± 0.083 |
| C=CC1=C(C(=O)O)N2C(=O)[C@@H](NC(=O)/C(=N\O)c3csc(N)n3)[C@H]2SC1 | 0.489 ± 0.086 | 0.523 ± 0.095 | 0.92 ± 0.15 | 1.13 ± 0.24 | 0.774 ± 0.038 | 0.988 ± 0.07 | 0.885 ± 0.068 | 0.212 ± 0.095 | 0.619 ± 0.42 | 0.981 ± 0.22 | 0.894 ± 0.077 |
